Assay [1] addresses Focal adhesion kinase 1 (Homo sapiens) (UniProt Q05397). The note with it: at 10 µM.
Assay [2] addresses Fibroblast growth factor receptor 1 (Homo sapiens) (UniProt P11362). Particulars: at 1 µM.
For assay [3] the target is unchanged. Particulars: at 10 µM.
Assay [4] has as its target Fibroblast growth factor receptor 2 (Homo sapiens) (UniProt P21802). Particulars: at 1 µM.
The target is the same in assay [5]. Particulars: at 10 µM.
Assay [6] addresses Fibroblast growth factor receptor 3 (Homo sapiens) (UniProt P22607). Particulars: at 1 µM.
For assay [7] the target is unchanged. Particulars: at 10 µM.
The target of assay [8] is Fibroblast growth factor receptor 4 (Homo sapiens) (UniProt P22455). The note with it: at 1 µM.
Sequence of Fibroblast growth factor receptor 4 (Homo sapiens) (P22455 22-802 limits assumed): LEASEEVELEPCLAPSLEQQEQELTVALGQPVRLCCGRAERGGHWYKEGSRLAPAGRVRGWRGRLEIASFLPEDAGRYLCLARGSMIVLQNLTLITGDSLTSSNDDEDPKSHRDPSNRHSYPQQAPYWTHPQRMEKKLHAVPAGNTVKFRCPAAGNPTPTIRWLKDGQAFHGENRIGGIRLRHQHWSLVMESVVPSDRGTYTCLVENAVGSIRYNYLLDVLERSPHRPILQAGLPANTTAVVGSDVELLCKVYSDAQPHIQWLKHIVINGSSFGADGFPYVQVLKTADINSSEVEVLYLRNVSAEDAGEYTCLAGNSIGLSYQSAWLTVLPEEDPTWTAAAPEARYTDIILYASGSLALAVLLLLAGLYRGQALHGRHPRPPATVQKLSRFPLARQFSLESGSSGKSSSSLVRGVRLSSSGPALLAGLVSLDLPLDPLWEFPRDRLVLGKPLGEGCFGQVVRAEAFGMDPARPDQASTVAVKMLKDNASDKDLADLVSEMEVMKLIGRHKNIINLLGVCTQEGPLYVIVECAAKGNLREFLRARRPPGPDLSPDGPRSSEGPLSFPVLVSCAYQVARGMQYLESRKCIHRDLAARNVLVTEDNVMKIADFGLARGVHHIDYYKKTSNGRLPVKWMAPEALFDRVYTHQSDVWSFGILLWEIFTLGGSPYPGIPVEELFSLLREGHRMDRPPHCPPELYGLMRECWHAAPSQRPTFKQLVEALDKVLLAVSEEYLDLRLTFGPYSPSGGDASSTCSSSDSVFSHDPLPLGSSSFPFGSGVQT
Assay [9] shares this target. Particulars: at 10 µM.
The target in assay [10] is Tyrosine-protein kinase Fer (Homo sapiens) (UniProt P16591). The note with it: at 1 µM.
Assay [11] has the same target. The note with it: at 10 µM.
For assay [12], the target named is Tyrosine-protein kinase Fes/Fps (Homo sapiens) (UniProt P07332). Particulars: at 1 µM.
Sequence of Tyrosine-protein kinase Fes/Fps (Homo sapiens) (P07332 whole entry): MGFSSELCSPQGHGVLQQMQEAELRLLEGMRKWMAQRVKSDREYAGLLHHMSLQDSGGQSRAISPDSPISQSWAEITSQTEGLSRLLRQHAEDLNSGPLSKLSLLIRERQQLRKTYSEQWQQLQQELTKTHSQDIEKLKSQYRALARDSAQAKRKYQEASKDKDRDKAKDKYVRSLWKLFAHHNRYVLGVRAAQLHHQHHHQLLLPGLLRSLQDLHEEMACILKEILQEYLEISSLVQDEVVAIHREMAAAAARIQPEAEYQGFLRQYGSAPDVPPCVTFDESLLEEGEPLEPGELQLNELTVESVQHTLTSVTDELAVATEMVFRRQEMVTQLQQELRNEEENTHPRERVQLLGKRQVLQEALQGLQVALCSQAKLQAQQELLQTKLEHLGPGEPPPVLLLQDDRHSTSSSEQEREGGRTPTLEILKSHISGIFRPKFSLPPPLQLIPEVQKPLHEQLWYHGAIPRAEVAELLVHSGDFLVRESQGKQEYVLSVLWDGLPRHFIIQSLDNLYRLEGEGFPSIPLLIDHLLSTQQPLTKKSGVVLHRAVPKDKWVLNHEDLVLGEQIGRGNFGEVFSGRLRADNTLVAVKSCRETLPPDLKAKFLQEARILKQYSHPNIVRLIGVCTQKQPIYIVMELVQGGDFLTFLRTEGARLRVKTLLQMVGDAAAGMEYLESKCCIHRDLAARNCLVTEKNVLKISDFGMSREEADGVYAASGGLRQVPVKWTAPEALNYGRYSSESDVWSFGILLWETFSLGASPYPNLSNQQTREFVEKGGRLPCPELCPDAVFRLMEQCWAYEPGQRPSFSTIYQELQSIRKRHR
Assay [13] shares this target. Particulars: at 10 µM.
Assay [14] deals with Tyrosine-protein kinase Fgr (Homo sapiens) (UniProt P09769). Particulars: at 1 µM.
Sequence of Tyrosine-protein kinase Fgr (Homo sapiens) (P09769 2-529 limits assumed): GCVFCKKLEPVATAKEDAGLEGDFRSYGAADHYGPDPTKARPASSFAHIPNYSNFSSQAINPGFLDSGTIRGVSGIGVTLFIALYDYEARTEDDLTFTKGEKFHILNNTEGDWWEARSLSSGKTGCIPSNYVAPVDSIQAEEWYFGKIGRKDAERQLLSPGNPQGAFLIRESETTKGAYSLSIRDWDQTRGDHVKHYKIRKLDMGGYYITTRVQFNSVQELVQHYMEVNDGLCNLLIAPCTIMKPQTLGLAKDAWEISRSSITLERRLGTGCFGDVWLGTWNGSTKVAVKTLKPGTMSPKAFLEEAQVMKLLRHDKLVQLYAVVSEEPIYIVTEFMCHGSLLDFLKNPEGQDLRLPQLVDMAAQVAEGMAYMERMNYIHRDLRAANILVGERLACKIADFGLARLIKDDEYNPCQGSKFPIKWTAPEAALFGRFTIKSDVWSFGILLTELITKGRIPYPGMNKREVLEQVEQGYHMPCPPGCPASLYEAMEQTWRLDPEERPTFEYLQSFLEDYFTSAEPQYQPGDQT
Assay [15] shares this target. The note with it: at 10 µM.
Assay [16] has as its target Vascular endothelial growth factor receptor 1 (Homo sapiens) (UniProt P17948). Particulars: at 1 µM.
For assay [17] the target is unchanged. Particulars: at 10 µM.
Assay [18] deals with Receptor-type tyrosine-protein kinase FLT3 (Homo sapiens) (UniProt P36888). Particulars: at 1 µM.
The target is the same in assay [19]. Particulars: at 10 µM.
The target in assay [20] is Vascular endothelial growth factor receptor 3 (Homo sapiens) (UniProt P35916). The note with it: at 1 µM.

Each structure is given as a SMILES string.

Broadly, the residual activity is the signal under treatment as a percentage of the control signal.

Sequence of Vascular endothelial growth factor receptor 1 (Homo sapiens) (P17948 whole entry): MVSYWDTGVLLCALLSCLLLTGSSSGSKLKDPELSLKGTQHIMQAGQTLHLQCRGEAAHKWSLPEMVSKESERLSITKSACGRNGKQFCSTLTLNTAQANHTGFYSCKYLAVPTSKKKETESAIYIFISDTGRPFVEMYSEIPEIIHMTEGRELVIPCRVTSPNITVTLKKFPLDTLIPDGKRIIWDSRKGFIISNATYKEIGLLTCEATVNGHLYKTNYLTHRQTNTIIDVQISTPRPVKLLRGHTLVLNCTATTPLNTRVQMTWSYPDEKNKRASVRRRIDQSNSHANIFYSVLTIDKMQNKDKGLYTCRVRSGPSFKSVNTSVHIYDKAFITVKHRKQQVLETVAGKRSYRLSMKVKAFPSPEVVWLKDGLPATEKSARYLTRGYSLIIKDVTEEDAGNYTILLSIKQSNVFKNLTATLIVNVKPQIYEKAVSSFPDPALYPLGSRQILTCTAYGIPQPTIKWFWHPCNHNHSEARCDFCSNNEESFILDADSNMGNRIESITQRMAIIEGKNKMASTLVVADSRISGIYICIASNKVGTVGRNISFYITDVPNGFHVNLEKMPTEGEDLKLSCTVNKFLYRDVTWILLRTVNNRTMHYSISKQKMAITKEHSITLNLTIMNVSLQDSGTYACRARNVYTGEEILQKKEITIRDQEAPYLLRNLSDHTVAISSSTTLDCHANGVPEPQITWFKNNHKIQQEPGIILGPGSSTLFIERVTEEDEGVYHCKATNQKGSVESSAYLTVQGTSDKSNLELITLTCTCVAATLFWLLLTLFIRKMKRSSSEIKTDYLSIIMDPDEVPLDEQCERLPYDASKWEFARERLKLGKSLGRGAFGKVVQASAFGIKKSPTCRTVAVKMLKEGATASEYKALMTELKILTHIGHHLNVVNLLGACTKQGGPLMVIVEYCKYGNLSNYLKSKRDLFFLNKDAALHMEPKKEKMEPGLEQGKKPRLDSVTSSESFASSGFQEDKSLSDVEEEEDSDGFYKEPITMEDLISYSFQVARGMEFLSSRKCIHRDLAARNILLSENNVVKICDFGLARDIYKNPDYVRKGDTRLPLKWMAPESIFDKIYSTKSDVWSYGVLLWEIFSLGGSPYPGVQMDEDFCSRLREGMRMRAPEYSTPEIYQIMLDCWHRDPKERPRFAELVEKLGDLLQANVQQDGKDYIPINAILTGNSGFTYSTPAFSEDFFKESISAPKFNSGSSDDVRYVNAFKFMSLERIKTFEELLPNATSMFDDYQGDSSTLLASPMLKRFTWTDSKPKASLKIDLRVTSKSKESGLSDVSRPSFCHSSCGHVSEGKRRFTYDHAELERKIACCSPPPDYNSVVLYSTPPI
Sequence of Fibroblast growth factor receptor 2 (Homo sapiens) (P21802 22-821 limits assumed): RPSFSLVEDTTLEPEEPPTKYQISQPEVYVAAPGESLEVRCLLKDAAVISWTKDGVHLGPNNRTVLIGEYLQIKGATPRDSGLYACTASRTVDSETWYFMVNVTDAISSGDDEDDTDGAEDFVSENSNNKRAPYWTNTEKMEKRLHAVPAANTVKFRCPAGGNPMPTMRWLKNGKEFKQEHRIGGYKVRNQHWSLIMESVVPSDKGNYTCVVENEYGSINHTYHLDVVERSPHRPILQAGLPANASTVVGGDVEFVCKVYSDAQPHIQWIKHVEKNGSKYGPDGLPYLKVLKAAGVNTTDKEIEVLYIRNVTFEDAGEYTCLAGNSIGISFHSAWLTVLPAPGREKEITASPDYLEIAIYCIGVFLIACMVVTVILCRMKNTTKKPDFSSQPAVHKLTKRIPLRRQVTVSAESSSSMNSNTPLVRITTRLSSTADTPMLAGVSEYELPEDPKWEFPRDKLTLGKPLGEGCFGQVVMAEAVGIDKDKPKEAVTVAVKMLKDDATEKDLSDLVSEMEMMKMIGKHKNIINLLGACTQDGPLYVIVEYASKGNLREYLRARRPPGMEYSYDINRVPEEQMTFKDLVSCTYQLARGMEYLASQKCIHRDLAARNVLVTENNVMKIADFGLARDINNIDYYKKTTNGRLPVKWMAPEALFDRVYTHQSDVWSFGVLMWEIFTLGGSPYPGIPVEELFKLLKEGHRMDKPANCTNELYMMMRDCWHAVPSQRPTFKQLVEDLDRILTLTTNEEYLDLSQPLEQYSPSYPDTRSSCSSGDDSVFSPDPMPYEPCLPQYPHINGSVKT
Sequence of Fibroblast growth factor receptor 1 (Homo sapiens) (P11362 22-822 limits assumed): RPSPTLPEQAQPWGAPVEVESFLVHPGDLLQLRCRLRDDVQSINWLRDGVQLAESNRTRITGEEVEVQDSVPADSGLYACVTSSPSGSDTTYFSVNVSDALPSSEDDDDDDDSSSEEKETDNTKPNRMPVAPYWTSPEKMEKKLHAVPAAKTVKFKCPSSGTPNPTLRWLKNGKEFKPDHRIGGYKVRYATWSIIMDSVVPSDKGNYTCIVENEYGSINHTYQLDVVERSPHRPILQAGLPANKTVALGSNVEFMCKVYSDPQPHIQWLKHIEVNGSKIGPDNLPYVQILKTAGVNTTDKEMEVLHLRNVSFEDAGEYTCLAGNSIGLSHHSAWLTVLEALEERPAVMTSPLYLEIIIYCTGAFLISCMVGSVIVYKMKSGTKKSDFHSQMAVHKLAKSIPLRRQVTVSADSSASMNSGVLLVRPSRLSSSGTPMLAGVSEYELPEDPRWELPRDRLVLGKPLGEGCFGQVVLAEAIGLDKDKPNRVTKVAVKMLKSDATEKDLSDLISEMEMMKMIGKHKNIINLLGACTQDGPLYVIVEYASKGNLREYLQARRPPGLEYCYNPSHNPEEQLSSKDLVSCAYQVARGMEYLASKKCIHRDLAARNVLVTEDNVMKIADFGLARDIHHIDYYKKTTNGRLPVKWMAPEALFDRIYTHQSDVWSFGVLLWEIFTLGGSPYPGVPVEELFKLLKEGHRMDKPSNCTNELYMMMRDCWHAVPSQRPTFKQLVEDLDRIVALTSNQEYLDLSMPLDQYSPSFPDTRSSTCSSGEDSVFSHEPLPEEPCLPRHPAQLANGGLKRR

`Cc1ccc(NC2=CC(=O)c3sc(C)nc3C2=O)cc1`: the residual activity in assay [1] amounted to 99%; in [2], 106%; in assay [3], 112%; in assay [4], 100%; in assay [5], 92%; in assay [6] it was 107%. The residual activity in assay [7] turned out to be 118%; in assay [8], 101%; in assay [9], 90%; in [10], 92%; in [11] it was 96%; in assay [12], 97%. Further, the residual activity in [13] is 104%; in [14], 90%; in assay [15], 109%; in assay [16], 96%; in [17], 91%; in assay [18] it was 85%. Besides, the residual activity in assay [19] came out at 81%; in [20], 95%.

With `CNc1cc2c(Nc3cccc(Br)c3)ncnc2cn1`, the residual activity was determined as 82% in assay [1]; 102% in [2]; 66% in assay [3]; 89% in [4]; 88% in [5]; 90% in assay [6]. Further, the residual activity in [7] was 100%; in assay [8], 109%; in assay [9], 86%; in assay [10], 105%; in assay [11], 90%; in assay [12], 116%. Moreover, the residual activity in [13] is 92%; in assay [14] it was 73%; in assay [15] it was 60%; in assay [16] it was 87%; in [17], 58%; in assay [18], 119%. The residual activity in assay [19] turned out to be 107%; in assay [20], 87%.

Turning to `O=Nc1c(-c2c(O)[nH]c3ccccc23)[nH]c2ccccc12`, the residual activity was 2% in assay [1]; 3% in assay [2]; -1% in assay [3]; 22% in assay [4]; 2% in assay [5]; 20% in assay [6]. The residual activity in assay [7] came out at 2%; in [8], 100%; in [9] it was 45%; in [10] it was 70%; in [11], 53%; in [12], 72%. In addition, the residual activity was 30% in assay [13]; 8% in assay [14]; 1% in [15]; 1% in [16]; 0% in assay [17]; 1% in assay [18]. Further, the residual activity in assay [19] was 0%; in assay [20], -1%.

As to `CC[n+]1c(/C=C/N(C)c2ccccc2)n(-c2ccccc2)c2ccc(-c3nc4ccccc4s3)cc21`, the residual activity in [1] was determined as 80%; in assay [2], 99%; in assay [3] it was 55%; in [4], 93%; in [5] it was 123%; in assay [6], 105%. For the same compound, the residual activity in assay [7] is 104%; in assay [8], 101%; in assay [9], 84%; in [10], 116%; in assay [11], 59%; in [12] it was 121%. Also, the residual activity is 105% in assay [13]; 98% in [14]; 88% in assay [15]; 105% in [16]; 83% in assay [17]; 77% in assay [18]. For the same compound, the residual activity in [19] is 26%; in [20], 89%.

On to `CC(C)n1cnc2c(NCc3ccccc3)nc(NCCCO)nc21`, for which the residual activity in assay [1] stood at 57%; in assay [2] it was 104%; in assay [3], 65%; in assay [4], 111%; in assay [5] it was 87%; in assay [6], 111%. Besides, the residual activity worked out at 93% in assay [7]; 104% in [8]; 81% in assay [9]; 102% in [10]; 103% in assay [11]; 94% in assay [12]. In addition, the residual activity in assay [13] was found to be 51%; in assay [14], 103%; in assay [15], 103%; in assay [16], 94%; in assay [17], 87%; in [18] it was 89%. Besides, the residual activity worked out at 78% in [19] and 87% in assay [20].

With `CO[C@H]1C[C@@H]2CC[C@@H](C)[C@@](O)(O2)C(=O)C(=O)N2CCCC[C@H]2C(=O)O[C@H]([C@H](C)C[C@@H]2CC[C@@H](O)[C@H](OC)C2)CC(=O)[C@H](C)/C=C(\C)[C@@H](O)[C@@H](OC)C(=O)[C@H](C)C[C@H](C)/C=C/C=C/C=C/1C`, the residual activity in assay [1] worked out at 83%; in assay [2], 111%; in assay [3], 63%; in [4], 115%; in [5], 114%; in [6] it was 97%. For the same compound, the residual activity in assay [7] was 107%; in assay [8] it was 138%; in assay [9], 145%; in [10], 106%; in [11] it was 95%; in assay [12], 106%. Further, the residual activity was found to be 84% in assay [13]; 98% in assay [14]; 99% in assay [15]; 88% in assay [16]; 96% in assay [17]; 100% in assay [18]. The residual activity in assay [19] is 96%; in [20], 99%.

As for `COc1ccc(OC)c2c(=S)c3ccccc3[nH]c12`, the residual activity in assay [1] came out at 108%; in assay [2], 116%; in assay [3], 82%; in assay [4], 97%; in assay [5], 85%; in assay [6], 129%. Also, the residual activity came out at 113% in assay [7]; 112% in [8]; 88% in assay [9]; 98% in assay [10]; 92% in [11]; 89% in [12]. Moreover, the residual activity in assay [13] worked out at 103%; in assay [14] it was 94%; in assay [15] it was 99%; in assay [16], 90%; in [17] it was 77%; in assay [18], 83%. In addition, the residual activity in [19] was found to be 73%; in assay [20], 89%.

With `Cc1nc2cc3nc(-c4cccs4)cnc3cc2n1C`, the residual activity in assay [1] was 105%; in [2], 102%; in [3], 41%; in [4] it was 72%; in assay [5], 30%; in assay [6], 79%. Besides, the residual activity in assay [7] worked out at 23%; in assay [8] it was 119%; in assay [9], 95%; in assay [10], 113%; in assay [11], 105%; in assay [12] it was 134%. Further, the residual activity stood at 88% in assay [13]; 109% in assay [14]; 69% in assay [15]; 40% in assay [16]; 3% in [17]; 15% in assay [18]. Also, the residual activity was 1% in [19] and 24% in assay [20].

On to `CCOc1cc2ncnc(Nc3cccc(Br)c3)c2cc1OCC`, for which the residual activity in [1] was determined as 79%; in [2], 66%; in assay [3], 18%; in assay [4], 98%; in assay [5], 88%; in [6], 92%. Besides, the residual activity in assay [7] was found to be 85%; in assay [8], 111%; in [9], 92%; in assay [10] it was 116%; in [11], 85%; in [12], 112%. The residual activity stood at 80% in [13]; 54% in [14]; 10% in assay [15]; 54% in assay [16]; 6% in [17]; 101% in assay [18]. Besides, the residual activity in assay [19] was 40%; in assay [20], 36%.

Regarding `O=c1cc(-c2cccc3c2Sc2ccccc2S3)oc(N2CCOCC2)c1`, the residual activity amounted to 116% in assay [1]; 120% in assay [2]; 95% in [3]; 106% in [4]; 81% in [5]; 112% in assay [6]. Moreover, the residual activity in assay [7] worked out at 84%; in assay [8] it was 104%; in [9], 88%; in assay [10], 115%; in assay [11] it was 83%; in assay [12], 94%. Also, the residual activity in [13] turned out to be 96%; in assay [14] it was 99%; in assay [15] it was 93%; in [16] it was 95%; in assay [17], 85%; in assay [18], 85%. Also, the values for the residual activity in assay [19] and in [20] were 83% and 97%, respectively.

For the compound `O=C1Nc2cc(Br)ccc2/C1=C1/Nc2ccccc2/C1=N\O`, the residual activity in assay [1] is 15%; in [2], 3%; in [3], 3%; in assay [4], 16%; in assay [5], 18%; in assay [6], 59%. In addition, the residual activity in assay [7] came to 54%; in assay [8] it was 67%; in assay [9] it was 35%; in assay [10], 86%; in [11] it was 45%; in assay [12] it was 79%. Further, the residual activity in [13] is 100%; in assay [14], 1%; in assay [15], 2%; in assay [16], -1%; in [17], 1%; in assay [18], 1%. Moreover, the residual activity in assay [19] and in assay [20] was 1% each time.

Regarding `Cc1nc(-c2ccccc2)c(-c2ccncc2)o1`, the residual activity worked out at 98% in assay [1]; 120% in assay [2]; 83% in [3]; 86% in assay [4]; 74% in assay [5]; 121% in assay [6]. Also, the residual activity in assay [7] stood at 114%; in assay [8], 109%; in [9], 99%; in assay [10], 101%; in assay [11] it was 105%; in assay [12] it was 108%. Moreover, the residual activity was found to be 120% in [13]; 95% in assay [14]; 92% in [15]; 89% in assay [16]; 60% in [17]; 69% in assay [18]. Moreover, the values for the residual activity in assay [19] and in assay [20] were 28% and -1%, respectively.

As for `Cn1cnc2cc3c(Nc4cccc(Br)c4)ncnc3cc21`, the residual activity turned out to be 93% in [1]; 74% in assay [2]; 43% in [3]; 92% in [4]; 89% in assay [5]; 102% in assay [6]. In addition, the residual activity worked out at 97% in assay [7]; 127% in assay [8]; 96% in assay [9]; 115% in assay [10]; 93% in [11]; 132% in assay [12]. The residual activity in [13] turned out to be 83%; in assay [14], 63%; in assay [15], 35%; in assay [16], 43%; in [17], 18%; in assay [18], 113%. Further, the residual activity in [19] was found to be 58%; in [20], 40%.

Regarding `Oc1c2ccccc2c2c3c(cccc13)N=N2`, the residual activity is 9% in [1]; 39% in [2]; 4% in [3]; 52% in assay [4]; 12% in assay [5]; 72% in assay [6]. Moreover, the residual activity in [7] was 40%; in [8], 110%; in assay [9], 89%; in assay [10], 75%; in [11], 51%; in assay [12], 34%. In addition, the residual activity in [13] was determined as 6%; in assay [14], 75%; in assay [15], 38%; in assay [16] it was 26%; in assay [17], 2%; in assay [18], 6%. The residual activity in [19] was determined as 1%; in [20], 2%.

The record behind these values is ChEMBL document CHEMBL2218924, “A broad activity screen in support of a chemogenomic map for kinase signalling research and drug discovery” (Biochem J, 2013).
